Assay [1] has as its system HEK293T-Rex XBP1-RLuc. As to the kind of experiment: XBP1-RLuc splicing reporter activation, triplicate, relative to 500 nM thapsigargin (% of thapsigargin); higher = stronger IRE1/XBP1s reporter activation. To be noted: 6.8 µM; 18 h; screen: confirmation. Here is the method: (§1)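 HEK293T-Rex cells stably expressing the ERSE-firefly luciferase (BiP promoter, ATF6-preferring) or XBP1-splicing Renilla luciferase (IRE1/XBP1s) reporter, 1536-well plates, compound at 6.8 µM for 18 hr at 37 °C; luminescence read […] and expressed as % activation = 100*(compound - median DMSO)/(median 500 nM thapsigargin - median DMSO). Primary screen was single-pass; confirmation screen in triplicate (mean ± SD).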

In assay [2] the test system is HEK293T-Rex ERSE-FLuc. The experiment in a line: ERSE-FLuc reporter activation, triplicate confirmation, relative to 500 nM thapsigargin (% of thapsigargin); higher = stronger ATF6/ERSE reporter activation. The conditions noted are these: 6.8 µM; 18 h; screen: confirmation. Here is the method: as §1

± gives the uncertainty stated by the source.

The values below come from the supplement of paper PMC4954754.

Turning to `CCCCNC(=O)c1cc(-c2ccc(F)cc2)on1`, the “XBP1-RLuc splicing reporter activation” value in assay [1] came to 7.08 ± 0.26. In assay [2], this compound displayed an ERSE-FLuc reporter activation of 40.8 ± 5.3.
Turning to `Cc1ccccc1-c1cc(=O)c2cc(Cl)ccc2o1`, the “XBP1-RLuc splicing reporter activation” value in assay [1] amounted to 8.38 ± 3.8. The compound also gave an ERSE-FLuc reporter activation in assay [2] of 25.5 ± 3.8.
For `O=C(Nc1ccc2nc(NC(=O)C3CCCCC3)sc2c1)C1CCCCC1`, in that order: 6.08 ± 0.7 and 26.5 ± 4.1.
For `COc1cccc(-c2cc(C(=O)Nc3cc(C)ccc3O)no2)c1`, in that order: 12.6 ± 4.8 and 43.9 ± 11.
For `COc1ccc(/C=N/NC(=O)c2cccc(F)c2)cc1Br`, the “XBP1-RLuc splicing reporter activation” value in assay [1] worked out at 1.01 ± 0.87. Further, the ERSE-FLuc reporter activation in assay [2] was found to be 35.4 ± 1.5.
Consider `CC(=O)Oc1cc(N2CCOCC2)c(OC(C)=O)c2c1C(=O)c1ccccc1C2=O`, for which, in assay [1], the “XBP1-RLuc splicing reporter activation” value worked out at 8.79 ± 2. This compound displayed an ERSE-FLuc reporter activation in assay [2] of 45 ± 8.
For `O=C(N/N=C/c1ccc(O)c(O)c1)c1cccc(Cl)c1`, in that order: 6.18 ± 0.63 and 32.8 ± 3.2.
For `CCOc1ccc(NC(=O)c2ccc3c(c2)OCO3)c([N+](=O)[O-])c1`, in that order: -0.432 ± 2.4 and 30.1 ± 1.8.
The matching figures for `CC(C)CNC(=O)c1cc(-c2ccc(F)cc2)no1`: 4.97 ± 1.2 and 26.6 ± 1.6.
Turning to `CN(C)c1ccc(C2C(C#N)=C(N)Oc3c2sc2ccccc32)cc1[N+](=O)[O-]` (centres undefined), the “XBP1-RLuc splicing reporter activation” value in assay [1] turned out to be 9.04 ± 0.83. The same compound displayed an ERSE-FLuc reporter activation in assay [2] of 26 ± 0.29.
Regarding `COc1ccc(CCNC(=O)c2cccc(-c3ccc(N4CCOCC4)nc3)c2)cc1`, the “XBP1-RLuc splicing reporter activation” value in assay [1] stood at 1.79 ± 0.38. The ERSE-FLuc reporter activation in assay [2] came out at 48.7 ± 4.2.
Regarding `O=C(N/N=C/c1ccc(O)c(O)c1)c1ccc(Br)cc1`, the “XBP1-RLuc splicing reporter activation” value in assay [1] is 20.9 ± 0.79. The same compound gave an ERSE-FLuc reporter activation in assay [2] of 31.2 ± 2.8.
`Oc1ccc(-c2csc(-c3cccnc3)n2)cc1O`: the “XBP1-RLuc splicing reporter activation” value in assay [1] was determined as 15.2 ± 0.9. The compound further yielded an ERSE-FLuc reporter activation in assay [2] of 29.3 ± 1.4.
The matching figures for `Oc1ccc(-c2cnc3c(Nc4ccc5[nH]ccc5c4)nccn23)cc1`: 39.2 ± 1.5 and 35.7 ± 5.6.
The matching figures for `O=C1N/C(=C/c2ccc(O)cc2)C(=O)N1c1cccc(Cl)c1`: 61.1 ± 1.4 and 68.2 ± 5.7.
The matching figures for `O=C1c2cc(O)ccc2-c2ccc(O)cc21`: 17.8 ± 0.69 and 25.6 ± 6.
As to `CC(=O)Oc1ccc(C(=O)OCc2ccc(Cl)cc2)cc1OC(C)=O`, the “XBP1-RLuc splicing reporter activation” value in assay [1] stood at 12.3 ± 2.2. The same compound registered an ERSE-FLuc reporter activation in assay [2] of 35.9 ± 4.4.
The matching figures for `CCCCNc1ncnc2c1cnn2-c1ccc(Cl)cc1`: 1.56 ± 1.6 and 30.3 ± 4.6.
For `O=C(COC(=O)c1ccc(O)c(O)c1)Nc1nc(-c2ccccc2)cs1`, in that order: 18.6 ± 3.9 and 39.3 ± 5.9.
The matching figures for `O=[N+]([O-])c1ccc(N/N=C/c2ccccc2O)cc1`: 2.37 ± 0.96 and 20.7 ± 2.3.
Turning to `O=C(N/N=C\C(Cl)=C\c1ccccc1)c1n[nH]c2c1CCCC2`, the “XBP1-RLuc splicing reporter activation” value in assay [1] is 6.87 ± 1.5. For the same compound, the ERSE-FLuc reporter activation in assay [2] turned out to be 33.3 ± 7.3.
`COc1ccc(-c2cnnc(N/N=C/c3ccc(O)c(O)c3)n2)cc1`: in assay [1], the “XBP1-RLuc splicing reporter activation” value worked out at 24 ± 2.2. In assay [2], the ERSE-FLuc reporter activation turned out to be 35.9 ± 7.5.
The matching figures for `O=C(CCCCCCC(=O)Nc1ccccc1)NO`: -3.63 ± 0.95 and 59.2 ± 17.
For `Oc1ccc(/C=N/Nc2cccc3cccnc23)cc1O`, in that order: 17.3 ± 2.3 and 33.1 ± 4.8.
For `N#C/C(=C(/O)c1cc(-c2ccccc2)nc2ccccc12)c1nc2ccccc2[nH]1`, in that order: 9.52 ± 1.4 and 31.1 ± 13.
As to `COc1ccc2c(Cl)c(C(=O)Nc3ccccc3C(N)=O)sc2c1`, the “XBP1-RLuc splicing reporter activation” value in assay [1] worked out at 4.82 ± 1.1. The compound also displayed an ERSE-FLuc reporter activation in assay [2] of 31.6 ± 1.1.
For `Cc1ccc(C(=O)Nc2sc3c(c2C#N)CCC3)cc1`, in that order: 4.62 ± 0.97 and 27.4 ± 2.7.
For `CN(C)c1ccc(/C=N/NC(=O)c2cccc(Br)c2)cc1`, in that order: 1.93 ± 3.2 and 26.5 ± 2.7.
For `O=C(Nc1ccccc1O)c1ccc(C(=O)c2ccccc2)cc1`, the “XBP1-RLuc splicing reporter activation” value in assay [1] is 10.4 ± 0.77. Moreover, the ERSE-FLuc reporter activation in assay [2] is 41.5 ± 9.7.
Regarding `COc1ccccc1-c1nnc(Nc2nc3c(OC)cccc3s2)o1`, in assay [1], the “XBP1-RLuc splicing reporter activation” value came to 10.2 ± 1. This compound displayed an ERSE-FLuc reporter activation in assay [2] of 51 ± 10.
For `Nc1ccccc1NC(=O)c1ccc(Cl)cc1`, in that order: 10 ± 0.7 and 33.6 ± 4.6.
For `COc1ccc(/C=C/c2nc3cc([N+](=O)[O-])ccc3s2)cc1O`, in that order: 4.47 ± 0.66 and 25.5 ± 3.9.
Consider `COc1ccc(/C(C)=N/OC/C(O)=C(\C#N)c2nc3ccccc3[nH]2)cc1OC`, for which the “XBP1-RLuc splicing reporter activation” value in assay [1] was determined as 24.6 ± 1.4. In addition, the ERSE-FLuc reporter activation in assay [2] turned out to be 31.3 ± 11.
For `Cc1ccc2nc(/C(C#N)=C\c3cc(Cl)cc4c3OCOC4)[nH]c2c1`, in that order: 12.1 ± 2.3 and 51.3 ± 9.8.
The matching figures for `Cc1cccc2c1[nH]c1nc(N/N=C\c3c[nH]c4ccccc34)nnc12`: 21.8 ± 1.6 and 60.4 ± 14.
For `C/C(=N\NC(=O)c1n[nH]c2c1CCCC2)c1ccc2ccccc2c1`, in that order: 1.43 ± 0.96 and 30.7 ± 2.6.
In the case of `O=C(N/N=C/c1cccc2ccccc12)c1ccc2c(c1)OCO2`, the “XBP1-RLuc splicing reporter activation” value in assay [1] was 5.9 ± 3.2. For the same compound, the ERSE-FLuc reporter activation in assay [2] was determined as 29.9 ± 4.3.
